# Bim-Mcl-1 – disrupts Bim peptide binding to human Mcl-1; Q07820; Bead-based flow cytometry, Bim peptide-Mcl-1 binding; inhibition, % at 10 µM; actives 0.1% (n = 190,000); AID 1009; in the data active means inhibition above about 40%;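 further: 0% = no compound tracer wells and 100% = peptide blocker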
# Mcl1 Noxa PPI – Mcl-1/Noxa interaction inhibition. TR-FRET Mcl-1/Noxa peptide binding, 2 h. inhibition, % at 21.7 µM. actives 1.5% (n = 220,000);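 active means compounds that cut the protein-peptide binding signal by more than 50% relative to plate controls in a single-dose test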;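 further: His-tagged Mcl-1 with rhodamine Noxa BH3 peptide and terbium anti-His antibody; 0% = Mcl-1 plus Noxa peptide wells and 100% = peptide-only wells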
# BCLXL inh – Bcl-xL (human) inhibition; Q07817; GST-Bcl-xL / FITC-Bim BH3 peptide fluorescence polarization; inhibition, % at 10.9 µM; actives 0.7% (n = 320,000);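 active means inhibition above the mean of all tested compounds plus 3 SD, cutoff set per campaign, cut at about 30% in these data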;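 further: 0% = DMSO wells and 100% = unlabeled Bim-BH3 peptide competitor; inhibitors lower millipolarization by displacing the labeled peptide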
# MCL1 BIM primary – inhibitors of human MCL1 binding to BIM-BH3 peptide; Q07820; GST-MCL1 / FITC-Bim-BH3 fluorescence polarization; inhibition, % at 10.9 µM; actives 0.68% (n = 320,000); AID 2057;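 active means inhibition above the mean inhibition of all tested compounds plus 3 SD, set per campaign, cut at about 40% in these data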;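 further: 0% = DMSO wells and 100% = unlabeled Bim-BH3 peptide control; higher means more loss of mP so more displacement of Bim peptide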
# Mcl1-Bid inh – Mcl-1/Bid interaction inhibition; TR-FRET Mcl-1/Bid-Dy647 peptide binding, 1536-well; Q07820; actives 0.97% (n = 220,000); inhibition, % at 21.7 µM;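 active means compounds that cut the binding signal by more than half at the single screening dose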;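 further: His-tagged Mcl-1 with europium anti-His antibody binding Bid BH3 peptide; 0% = Mcl-1 plus peptide wells and 100% = peptide-only wells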
# GLD-1 RNA inh – GLD-1-TGE RNA interaction inhibition (C. elegans). inhibition, % at 5.96 µM. AID 2280. purified GLD-1 + fluorescein TGE RNA, fluorescence polarization. actives 0.44% (n = 320,000);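 active means percent inhibition above a per-plate cutoff, the plate mean of test compounds plus 3 SD, cut at about 30% in these data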;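 further: 0% = DMSO wells with GLD-1 and probe and 100% = wells lacking GLD-1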
# Target sequence (Q17339 whole entry, looked up): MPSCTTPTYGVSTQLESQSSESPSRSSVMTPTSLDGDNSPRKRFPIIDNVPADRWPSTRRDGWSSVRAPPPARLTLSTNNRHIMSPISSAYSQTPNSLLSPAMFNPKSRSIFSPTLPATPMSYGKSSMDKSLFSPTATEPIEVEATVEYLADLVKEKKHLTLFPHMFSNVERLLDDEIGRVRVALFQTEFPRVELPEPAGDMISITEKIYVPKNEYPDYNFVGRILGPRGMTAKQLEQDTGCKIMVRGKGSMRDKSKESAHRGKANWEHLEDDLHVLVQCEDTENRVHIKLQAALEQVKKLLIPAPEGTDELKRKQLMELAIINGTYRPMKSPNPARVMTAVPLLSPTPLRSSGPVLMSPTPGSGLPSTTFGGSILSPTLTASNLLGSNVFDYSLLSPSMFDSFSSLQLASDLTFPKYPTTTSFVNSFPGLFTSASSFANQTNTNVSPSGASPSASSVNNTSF
# GLD-1 TGE cf – GLD-1 TGE RNA interaction inhibition, confirmation | shares compounds with GLD-1 RNA inh | GLD-1/FL-TGE RNA fluorescence polarization, biochemical | inhibition, % at 5.96 µM | actives 10% (n = 550) | AID 2459;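 active means average inhibition across triplicates above the hit cutoff set in the primary screen, cut at about 32% in these data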;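 further: 0% = GLD-1 with RNA probe and DMSO and 100% = wells lacking GLD-1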
# Active calls of the source: *; . = not tested or not shown. Shown are actives, neighbours in structure and some others; about 2.3% of the full set was active somewhere.
SMILES,Bim-Mcl-1,Mcl1 Noxa PPI,BCLXL inh,MCL1 BIM primary,Mcl1-Bid inh,GLD-1 RNA inh,GLD-1 TGE cf
O=C(CN1CCCCCCC1)Nc1cc(Cl)cc(Cl)c1,-1,-10,3,3,-20,33*,3
CCOC(=O)C1(CC2CCCCO2)CCN(C(=O)NCc2ccccc2)CC1 (stereo unspecified),-2,1,2,3,-15,6,.
Cc1ccc(OCC(=O)c2ccc(Cl)s2)c([N+](=O)[O-])n1,-1,49,18,18,-105,31*,-5
Cc1ccc(-c2cn3cccnc3n2)cc1NC(=O)c1cccs1,-2,19,4,3,-32,31*,-4
c1ccc2c(c1)Nc1cc3ccccc3cc1S2,.,9,0,12,-10,-7,.
O=C(Nc1cccc2c1C(=O)NC2=O)c1ccc(S(=O)(=O)N2CCCC2)cc1,-4,.,31*,27,.,36*,19
COC(=O)c1cc(-c2ccccc2)sc1N,0,1,1,0,-38,0,.
COc1ccc(N2CCN(C(=O)c3cc(=O)c4cc(C)cc(C)c4o3)CC2)cc1,.,.,-5,0,.,4,.
N#CCCN/N=C(/Cc1nc2ccccc2[nH]1)c1ccc(Cl)cc1,-14,-47,-3,-8,-40,2,.
COc1ccc(CNC(=O)C2CCN(S(=O)(=O)c3ccc4c(c3)CC(C)N4C(=O)C3CC3)CC2)cc1 (stereo unspecified),.,.,2,-2,.,-6,.
O=C(NNC(=O)c1ccccc1[N+](=O)[O-])c1cccs1,-4,7,3,4,-53,3,.
CCOC(=O)c1cc2c(ccn2C)n1CC(=O)N(Cc1ccccc1)c1ccc(F)cc1,-4,8,9,13,-75,37*,47*
CC(=O)n1cc([C@@H]2C=C(C(=O)N3CCN(Cc4ccc5c(c4)OCO5)CC3)O[C@H](OCCCCO)C2)c2ccccc21,5,1,1,9,-4,10,.
Cc1ccc2cc(/C=N/NC(=O)[C@H]3C[C@@H]3c3ccccc3)c(Cl)nc2c1,-2,-2,-2,10,-4,0,.
NC(=O)COC(=O)C1c2ccccc2Oc2ccccc21,.,.,7,2,.,0,.
COc1ccc(C)cc1S(=O)(=O)N1CCN(C(=O)c2ncoc2-c2ccccc2F)CC1,.,.,5,5,.,5,.
COc1ccccc1C(=O)Nc1ccc(-c2nnn(CC(=O)N3CCN(C(=O)c4ccco4)CC3)n2)cc1,1,20,0,-4,-9,51*,-6
COCC(C)NC(=O)c1cc2cccc([N+](=O)[O-])c2[nH]1 (stereo unspecified),.,-8,4,4,-12,1,.
CCCCCCc1cc2cc(S(=O)(=O)c3ccc(C)cc3)c(=O)oc2cc1O,-1,0,6,5,-4,39*,-4
Cc1cc2ccccc2n1CCNC(=O)c1cccs1,6,12,42*,39,-9,49*,6
O=C(NCCCn1ccnc1)c1ccc(Cl)c(S(=O)(=O)N2CCOCC2)c1,-1,15,4,2,1,2,.
COc1cc(O)cc2cc3c(c(O)c12)C(=O)CC(C)(O)O3 (stereo unspecified),.,50,38*,43*,-111,34*,49*
Cc1nc(NCc2ccc3c(c2)OCO3)c2nnn(Cc3ccccc3)c2n1,-3,-2,2,-6,33,5,.
CCN1CCN(Cc2ccc(NC(=O)c3ccc(C)c(NC(=O)c4ccnnc4)c3)cc2C(F)(F)F)CC1,.,8,-1,-7,-59,39*,2
CS(=O)(=O)N(CCC(=O)O)Cc1ccccc1,-2,-5,5,5,-2,37*,-3
O=C(CSc1nnc(Nc2ccccc2F)s1)NCc1ccco1,0,30,.,.,-54,.,.
CCOC(=O)N1CCN(C(=O)CN(Cc2ccccc2)S(=O)(=O)c2ccc(OC)c(C)c2)CC1,0,11,3,-2,1,0,.
CCCCN(C(=O)c1ccc([N+](=O)[O-])o1)c1c(N)n(CC(C)C)c(=O)[nH]c1=O,.,.,34*,39,.,37*,65*
O=C(O)CCCC(=O)Nc1cccc(C(F)(F)F)c1,-5,18,4,1,-26,-2,.
CSC1=NC(C)(C)CC2(C)Nc3ccccc3N12 (stereo unspecified),-1,-3,15,6,-89,47*,0
